LDHA inh = qHTS assay for inhibitors of human lactate dehydrogenase; L-lactate dehydrogenase A chain (Homo sapiens), P00338; AID 1347041, 2019; purified LDHA, NADH/diaphorase-resazurin fluorescence; active compounds read low; 480,000 tested, 0.15% active; activity change, % (values are at about 110 or 230 µM); in the data active = activity change below about -30%; inconclusive = mostly about -25% to -30%;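 note: plate controls were DMSO wells for no effect and wells without enzyme for full effect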
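Remaining NADH was detected by diaphorase (0.133 mg/mL) converting 37 µM resazurin to fluorescent resorufin, read at 0 and 20 minutes. The preceding 5-minute room-temperature reaction used 2 nM LDHA, 0.2 mM sodium pyruvate and 0.06 mM NADH at pH 7.4.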
PI5P4Ka inh = qHTS for Inhibitors of phosphatidylinositol 5-phosphate 4-kinase (PI5P4K). PI5P4Kalpha enzyme, ADP-Glo luminescence, 60 min; active compounds read low. max response, %. 330,000 tested, 1.2% active. AID 652105, 2013; active = max response of -50% or lower; inconclusive = between -30% and -50%; inactive = -30% or higher; note: value at the top dose of about 77 µM; % is set by controls: 0 for no effect and ±100 for the full control effect
Target sequence (P48426 whole entry, looked up): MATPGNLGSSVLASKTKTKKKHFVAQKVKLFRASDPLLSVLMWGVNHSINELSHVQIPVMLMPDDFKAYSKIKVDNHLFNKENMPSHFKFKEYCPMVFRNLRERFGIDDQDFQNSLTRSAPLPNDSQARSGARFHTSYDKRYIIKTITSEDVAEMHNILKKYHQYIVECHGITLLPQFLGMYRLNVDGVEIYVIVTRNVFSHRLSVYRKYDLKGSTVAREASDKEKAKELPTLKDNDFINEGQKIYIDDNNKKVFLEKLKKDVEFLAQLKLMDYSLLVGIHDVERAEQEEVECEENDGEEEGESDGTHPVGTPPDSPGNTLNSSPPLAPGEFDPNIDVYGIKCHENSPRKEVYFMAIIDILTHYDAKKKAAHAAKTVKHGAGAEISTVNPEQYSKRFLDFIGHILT
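Enzyme plus substrate dispensed, test compounds pinned in, then ATP (5 microM final) added. After 60 min at RT, ADP-Glo reagent 1 for 45 min and reagent 2 for 30 min preceded luminescence imaging.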
DRD3 agonist = qHTS of D3 Dopamine Receptor Agonist: qHTS | D(3) dopamine receptor (Homo sapiens), P35462 | D3R DiscoveRx beta-arrestin cells, luminescence, 90 min | max activation, % | 410,000 tested, 0.58% active; in the data active = max activation above about 30%; note: 0% is about no effect
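Agonist-mode cell screen: cells plated at 1500/well and incubated overnight at 37 °C, then exposed to library compounds for 90 min at 37 °C. Detection reagent was added for 30–60 min at room temperature, and luminescence was read.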
PI4K2A inh = qHTS for small molecular inhibitors of PI4K2A | Phosphatidylinositol 4-kinase type 2-alpha (Homo sapiens), Q9BTU6 | purified PI4K2A, ADP-Glo luminescence, 1 h; active compounds read low | activity change, negative = inhibition, % at 76.9 µM | 420,000 tested, 0.13% active; in the data active = activity change below about -50%; inconclusive = mostly about -30% to -49%;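 note: -100% = wells without enzyme as full effect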
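PI4K2A activity was measured by ADP-Glo luminescence: enzyme (4 ug/mL stock) and phosphatidylinositol (1.2 mM stock) in Tris pH 7.5/MgCl2/EGTA/Triton X-100 buffer were reacted with ATP (300 microM stock) for one hour at ambient temperature.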
D3 antag = qHTS of D3 Dopamine Receptor Antagonist: qHTS | 360,000 tested, 2.5% active | D3R cells, DiscoveRx beta-arrestin luminescence, antagonist mode; active compounds read low | D(3) dopamine receptor (Homo sapiens), P35462 | max response, negative = inhibition, %; in the data active = max response below about -50%; inconclusive = no clear call, values can overlap the other calls; note: % is set by controls: 0 for no effect and ±100 for the full control effect
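Cells plated overnight at 1500 cells/well, then exposed to library compounds with dopamine controls for 90 minutes at 37 degrees C. DiscoveRx reagent added for 30–60 minutes at room temperature; luminescence read, quantitative HTS format.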
The depositor's hits bear a star; ! = a repeat was not active. Shown are actives, neighbours in structure and some others; about 3.3% of the full set was active somewhere.

How did Cc1ccc(N2C(=O)NC(=O)/C(=C/c3ccc(-c4ccc(C(=O)O)c(Cl)c4)o3)C2=O)cc1 do in these assays?
LDHA inh: 1; PI5P4Ka inh: inconclusive; DRD3 agonist: -1; PI4K2A inh: -6; D3 antag: 18

How did C[N+]1(C)CCC(OC(=O)C(c2ccccc2)c2ccccc2)CC1 do in these assays?
LDHA inh: -17; PI5P4Ka inh: 3; DRD3 agonist: -87; PI4K2A inh: -7; D3 antag: -59*

What do the screens show for `O=c1[nH]c(=O)n(CCC2=CCCCC2)c(O)c1C=Nc1cccc(F)c1`?
LDHA inh: 4; DRD3 agonist: -2; PI4K2A inh: 2; D3 antag: -21

Results for Cc1ccc(N2C(=O)NC(=O)/C(=C\C=C\c3ccco3)C2=O)cc1C ?
LDHA inh: -4; PI5P4Ka inh: inconclusive; DRD3 agonist: 0; PI4K2A inh: inconclusive; D3 antag: -59*

How did CC(C)N1C(=O)CC2(CC[N+](C)(CCOC(=O)C(O)(c3ccccc3)c3ccccc3)CC2)C1=O (configuration not stated) do in these assays?
LDHA inh: -34*; PI5P4Ka inh: -6; DRD3 agonist: 6; PI4K2A inh: 3; D3 antag: -8

What do the screens show for `COc1cc(-c2c(C#N)c(N)nc3c2c(=O)nc2sccn23)ccc1OCc1ccccc1F`?
LDHA inh: 0

What do the screens show for `Clc1ccc(OCC#CCN2CCCCCC2)cc1`?
LDHA inh: -22; PI5P4Ka inh: -2; DRD3 agonist: -4; PI4K2A inh: 5; D3 antag: -91*

Results for CCN(CC)C(=O)c1ccc(NC(=O)c2cccc(C(F)(F)F)c2)cc1 ?
LDHA inh: -8; PI5P4Ka inh: -2; DRD3 agonist: -15; PI4K2A inh: 0; D3 antag: -24

Results for O=C1NC(=O)C(=Cc2cccc(OCCOc3ccccc3)c2)C(=O)N1 ?
LDHA inh: -31*; PI5P4Ka inh: -52*; DRD3 agonist: 5; PI4K2A inh: -26; D3 antag: 3

What do the screens show for `CC(C)CNC(=O)/C=C/c1ccc(C(C)C)cc1`?
LDHA inh: 10

How did CCC[N+]12CCC(CC1)C(C(O)(c1ccccc1)c1ccccc1)C2 (configuration not stated) do in these assays?
LDHA inh: -2; PI5P4Ka inh: 2; DRD3 agonist: -14; PI4K2A inh: 8; D3 antag: -18

How did Cc1cc(/C=C2\C(=O)NC(=O)N(Cc3ccco3)C2=O)c(C)n1-c1ccc(C(=O)O)cc1 do in these assays?
LDHA inh: -5; PI5P4Ka inh: inconclusive; DRD3 agonist: 19; PI4K2A inh: -11; D3 antag: 25

Results for CCCCN1CCN(C(=O)COc2cc(=O)n(C)c3ccccc23)CC1 ?
PI4K2A inh: 4

What do the screens show for `CN(c1ccc([N+](=O)[O-])c2cnccc12)C1CCCCC1`?
LDHA inh: 24

Results for CCn1c(C)cc(/C=C2\C(=O)NC(=O)N(c3ccccc3C)C2=O)c1C ?
LDHA inh: -2; PI5P4Ka inh: -1; DRD3 agonist: 11; PI4K2A inh: -4; D3 antag: 5

What do the screens show for `O=C(O)CCC(=O)NCCC1=c2ccccc2=N/C1=C\c1c(O)n(Cc2ccc(F)cc2)c(=S)[nH]c1=O`?
LDHA inh: -8; PI5P4Ka inh: -85*; DRD3 agonist: -20; PI4K2A inh: -8; D3 antag: -6

Results for Cc1cccc(N2C(=O)NC(=O)/C(=C\c3cccn3-c3ccc(Cl)cc3)C2=O)c1 ?
LDHA inh: 0; PI5P4Ka inh: -52*; DRD3 agonist: -12; PI4K2A inh: -50*; D3 antag: -17

Results for COc1ccccc1N1CCN(Cc2ccccc2)CC1 ?
LDHA inh: -9; PI5P4Ka inh: 2; DRD3 agonist: -5; PI4K2A inh: 1; D3 antag: -113*

What do the screens show for `O=C(Nc1cccc2c1CCCC2)N1CCC2(CC1)OCCO2`?
LDHA inh: 18

Results for C=CCn1c(O)c(/C(C)=N/N2CCCCC2)c(=O)[nH]c1=O ?
LDHA inh: -11; PI5P4Ka inh: 1; DRD3 agonist: 4; PI4K2A inh: -4; D3 antag: 4

What do the screens show for `COCCNC(=O)N1[C@H]2CC[C@@H]1C(C(=O)OC)=C(c1ccc(OC)c(OC)c1)C2`?
LDHA inh: 0; PI5P4Ka inh: -1; DRD3 agonist: 2; PI4K2A inh: 1; D3 antag: 3

Results for CS(=O)(=O)c1ccc(C2=C(CNC(=O)c3ccc([N+](=O)[O-])cc3)[C@H]3CC[C@@H](C2)N3Cc2ccccc2)cc1 ?
LDHA inh: 0; PI5P4Ka inh: -2; DRD3 agonist: -8; PI4K2A inh: 0; D3 antag: -86*

What do the screens show for `COc1ccc(OC)c(N2C(=O)NC(=O)/C(=C/c3ccc([N+](=O)[O-])s3)C2=O)c1`?
LDHA inh: 23; PI5P4Ka inh: inconclusive; DRD3 agonist: 0; PI4K2A inh: -16; D3 antag: -1

What do the screens show for `O=C1CN2CCOC2(c2ccccc2Cl)c2cc(Cl)ccc2N1` (configuration not stated)?
PI4K2A inh: -2

How did C[C@@H]1CC2=CC(=O)CC[C@@H]2[C@H]2CC[C@@]3(C)[C@@H](CC[C@]3(C)O)[C@@H]21 do in these assays?
PI4K2A inh: 2

How did CN1C(=O)/C(=C\c2ccc(N3CCCCCC3)cc2)C(=O)NC1=S do in these assays?
LDHA inh: -2; PI5P4Ka inh: -56*; DRD3 agonist: 0; PI4K2A inh: -3; D3 antag: 4

Results for CCC(C)N1CCN(Cc2ccc(OC)c(Br)c2)CC1 (configuration not stated) ?
LDHA inh: -4

What do the screens show for `O=C(Cc1ccccc1)N1CCN(CC2CC=CCC2)CC1` (configuration not stated)?
LDHA inh: -20; PI5P4Ka inh: -2; DRD3 agonist: -16; PI4K2A inh: 0; D3 antag: -53*

Results for Cc1ccccc1-n1c(C)nc2ccccc2c1=O ?
LDHA inh: -10; PI5P4Ka inh: 1; DRD3 agonist: 68*!; PI4K2A inh: 8; D3 antag: 11

How did Nc1ccccc1N=Cc1c(O)n(CCC2=CCCCC2)c(=O)[nH]c1=O do in these assays?
LDHA inh: 8; PI5P4Ka inh: 1; DRD3 agonist: -10; PI4K2A inh: -18; D3 antag: -87*

What do the screens show for `O=C1NC(=O)N(Cc2ccc(F)cc2)C(=O)/C1=C\c1ccoc1`?
LDHA inh: -22; PI5P4Ka inh: -93*; DRD3 agonist: 9; PI4K2A inh: -14; D3 antag: -4

What do the screens show for `CC(C)=CCN1CC[C@@]2(C)c3cc(O)ccc3C[C@@H]1C2C` (some centres not stated)?
LDHA inh: -6; PI5P4Ka inh: 6; DRD3 agonist: -48; PI4K2A inh: -1; D3 antag: -58*

Results for O=C(N/N=C/c1c(O)n(CCC2=CCCCC2)c(=S)[nH]c1=O)c1ccccc1 ?
LDHA inh: -13; PI5P4Ka inh: -59*; DRD3 agonist: -1; PI4K2A inh: 1; D3 antag: inconclusive

Screening data from PubChem BioAssay.
